Source: PubChem BioAssay AID1159580 (chemical genetic matrix, 2015)
The whole screen tested about 5,500 compounds, of which about 2,000 (36%) were called active. About 18% were inconclusive and are not listed. No stated cut-off is given here; in the data, active means normalized growth mostly below about 0.91 (no sharp cut-off); inconclusive means no clear call, values can overlap the other calls; inactive means mostly above about 0.92. The list shows a part of the results.

Assay: chemical genetic growth profiling, strain panel (AID 1159580);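 further: tested at 20 µM; growth read once vehicle control cultures reached saturation at 30 °C; 1 = growth at the plate median or of vehicle wells; lower values mean less growth of the strain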
Conditions: S. cerevisiae deletion strains, growth OD

Measured: normalized growth

CCC(=O)OCC(=O)C1(OC(=O)CC)C(C)CC2C3C(Cl)CC4=CC(=O)C=CC4(C)C3C(O)CC21C (stereo not given)
inactive: locus YAL021C, strain ccr4, active compounds read low 1.02 | locus YAL026C, strain drs2, active compounds read low 1.03 | locus YAL030W, strain snc1, active compounds read low 1.01 | locus YBL061C, strain skt5, active compounds read low 1.01 | locus YBR009C, strain hhf1, active compounds read low 1.09 | locus YBR023C, strain chs3, active compounds read low 1.02 | locus YBR171W, strain sec66, active compounds read low 1.04 | locus YBR231C, strain swc5, active compounds read low 1.02 | locus YBR279W, strain paf1, active compounds read low 1.01 | locus YCL011C, strain gbp2, active compounds read low 1.06 | locus YCL016C, strain dcc1, active compounds read low 1.04 | locus YCL069W, strain vba3, active compounds read low 1.04 | locus YCR088W, strain abp1, active compounds read low 1.03 | locus YDL005C, strain med2, active compounds read low 1.02 | locus YDL040C, strain nat1, active compounds read low 1.01 | locus YDR001C, strain nth1, active compounds read low 1.04 | locus YDR069C, strain doa4, active compounds read low 1.02 | locus YDR137W, strain rgp1, active compounds read low 1.03 | locus YDR159W, strain sac3, active compounds read low 1.01 | locus YDR195W, strain ref2 1 | locus YDR297W, strain sur2, active compounds read low 1.03 | locus YDR334W, strain swr1, active compounds read low 1.02 | locus YDR335W, strain msn5, active compounds read low 1.05 | locus YDR392W, strain spt3, active compounds read low 1.08 | locus YEL003W, strain gim4, active compounds read low 1.04 | locus YEL037C, strain rad23, active compounds read low 1.05 | locus YEL061C, strain CIN8 (second series), active compounds read low 1.02 | locus YER015W, strain faa2, active compounds read low 1.01 | locus YER016W, strain bim1, active compounds read low 1.04 | locus YER111C, strain swi4, active compounds read low 1.04 | locus YER155C, strain BEM2 (second series), active compounds read low 1.08 | locus YFR010W, strain ubp6, active compounds read low 1.02 | locus YGL167C, strain pmr1, active compounds read low 1.06 | locus YGL173C, strain kem1, active compounds read low 1.02 | locus YGL227W, strain vid30, active compounds read low 1.01 | locus YGL240W, strain doc1, active compounds read low 1.01 | locus YGL253W, strain hxk2, active compounds read low 1.02 | locus YHR013C, strain ard1, active compounds read low 1.08 | locus YHR027C, strain rpn1, active compounds read low 1.03 | locus YHR142W, strain chs7, active compounds read low 1.04 | locus YJL092W, strain hpr5, active compounds read low 1.04 | locus YJL095W, strain BCK1 (second series), active compounds read low 1.06 | locus YJL115W, strain asf1, active compounds read low 1.02 | locus YJL129C, strain trk1, active compounds read low 0.987 | locus YJL154C, strain vps35, active compounds read low 1.03 | locus YJL164C, strain tpk1, active compounds read low 1.07 | locus YJL166W, strain qcr8, active compounds read low 1 | locus YKL160W, strain elf1, active compounds read low 1.04 | locus YKR026C, strain gcn3, active compounds read low 1.03 | locus YKR091W, strain srl3, active compounds read low 1.03 | locus YLL001W, strain dnm1, active compounds read low 1.06 | locus YLL026W, active compounds read low 1.04 | locus YLL041C, strain sdh2, active compounds read low 1.05 | locus YLR027C, strain aat2, active compounds read low 1.06 | locus YLR221C, strain rsa3, active compounds read low 1.07 | locus YLR258W, strain gsy2, active compounds read low 1.07 | locus YLR262C, strain YPT6 (second series), active compounds read low 1.04 | locus YLR320W, strain mms22, active compounds read low 1.02 | locus YLR342W, strain FKS1, active compounds read low 1.03 | locus YLR357W, strain rsc2, active compounds read low 1.09 | locus YLR370C, strain arc18, active compounds read low 1.03 | locus YLR384C, strain iki3, active compounds read low 1.03 | locus YML120C, strain ndi1, active compounds read low 1.02 | locus YMR058W, strain fet3, active compounds read low 1.02 | locus YMR125W, strain sto1, active compounds read low 1.07 | locus YMR129W, active compounds read low 1.03 | locus YMR205C, strain PFK2, active compounds read low 1.02 | locus YMR231W, strain pep5, active compounds read low 1.03 | locus YNL071W, strain lat1, active compounds read low 1.02 | locus YNL209W, strain ssb2, active compounds read low 1.01 | locus YNL248C, strain rpa49, active compounds read low 1.03 | locus YNL322C, strain KRE1 (second series), active compounds read low 1.01 | locus YNR049C, strain mso1, active compounds read low 1.03 | locus YOR001W, strain rrp6, active compounds read low 1.04 | locus YOR070C, strain gyp1, active compounds read low 1.02 | locus YOR080W, strain dia2, active compounds read low 1.02 | locus YOR083W, strain WHI5, active compounds read low 1.04 | locus YOR106W, strain vam3, active compounds read low 1 | locus YOR265W, strain rbl2, active compounds read low 1.02 | locus YOR270C, strain vph1, active compounds read low 0.923 | locus YOR290C, strain snf2, active compounds read low 1.06 | locus YPL051W, strain arl3, active compounds read low 1.04 | locus YPL078C, strain atp4, active compounds read low 0.999 | locus YPL106C, strain sse1, active compounds read low 1.12 | locus YPL240C, strain hsp82, active compounds read low 1.02
